# Compound activity: PubChem BioAssay, National Center for Advancing Translational Sciences (NCATS)
# Sampled rows, rich in hits. Any-hit rate of the full collection: about 1.9%.
# TDP-43 yeast inh = TDP-43 toxicity inhibition in yeast; TDP-43 expressing yeast growth rescue, BacTiter-Glo, 24 h; 410,000 tested, 1.8% active; Potency, µM (highest dose often 46.1 µM), most hits filed as activators; also: nearly all actives have a fitted effect of over 50% in size
#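 Yeast cells expressing TDP-43 under galactose induction are exposed to compounds for 24 hr at 30 deg C. BacTiter-Glo luminescence measures growth, so protective compounds score as activators.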
# aSyn rescue = alpha-synuclein toxicity inhibition in yeast | AID 652106 | 370,000 tested, 0.14% active | Potency, µM (series often up to 46.1 µM), usual class: activators | Yeast expressing alpha-synuclein, growth rescue, BacTiter-Glo, 24 h; also: nearly all actives have a fitted effect of over 65% in size
#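 Readout is rescue of growth in alpha-synuclein-expressing yeast, so inhibitors of toxicity appear as activators. Growth after 24 hr at 30 deg C in galactose medium is quantified by luminescence.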
# LDHA inh = LDHA (human) enzyme inhibition. P00338. purified LDHA, NADH/diaphorase-resazurin fluorescence; stronger effect = lower value. activity change, % (values are at about 110 or 230 µM). 480,000 tested, 0.15% active; in the data active = activity change below about -30%; inconclusive = mostly about -25% to -30%
#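 LDH5 2 nM; NADH 0.06 mM, pyruvate 0.2 mM; 200 mM Tris pH 7.4, EDTA, Tween-20; 5 min RT. Detection: diaphorase 0.133 mg/mL + resazurin 37 µM, fluorescence ex540/em590 at 0 and 20 min; normalized to enzyme-free and DMSO wells.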
# PTHR1 ag = activates the human parathyroid hormone receptor PTHR1; AID 743266; Potency, µM (highest dose often 115 µM), most hits filed as activators; HEK293 GP2 PTHR1 cells, GloSensor cAMP luminescence, 1 h; 410,000 tested, 0.075% active; also: nearly all actives have a fitted effect of over 55% in size
# Target sequence (Q03431 whole entry, looked up): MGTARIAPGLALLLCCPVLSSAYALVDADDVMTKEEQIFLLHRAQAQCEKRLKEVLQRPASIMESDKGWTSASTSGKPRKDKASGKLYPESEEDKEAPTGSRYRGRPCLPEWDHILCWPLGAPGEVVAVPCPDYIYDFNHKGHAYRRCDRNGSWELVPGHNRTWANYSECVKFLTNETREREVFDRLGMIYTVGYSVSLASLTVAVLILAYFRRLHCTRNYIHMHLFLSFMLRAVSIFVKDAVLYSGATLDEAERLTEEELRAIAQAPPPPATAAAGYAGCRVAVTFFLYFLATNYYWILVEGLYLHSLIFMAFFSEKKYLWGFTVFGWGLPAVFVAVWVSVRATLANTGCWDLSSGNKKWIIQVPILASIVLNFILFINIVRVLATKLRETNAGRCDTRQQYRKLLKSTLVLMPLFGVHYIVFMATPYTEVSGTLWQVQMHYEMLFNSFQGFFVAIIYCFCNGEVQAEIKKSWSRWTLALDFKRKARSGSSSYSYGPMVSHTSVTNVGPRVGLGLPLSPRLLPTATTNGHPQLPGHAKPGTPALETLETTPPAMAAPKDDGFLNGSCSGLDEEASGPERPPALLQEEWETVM
#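 HEK-293-derived GP2 cells expressing PTHR1 and a GloSensor cAMP reporter, 3,000/well, plated overnight, given luciferin plus IBMX (each 0.5 mM as added) for 1 h at 37 °C, then compound for 1 h at 37 °C. Luminescence was read after 15 min at room temperature.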
# FUS yeast rescue = rescues growth of FUS-expressing yeast. 390,000 tested, 0.24% active. Potency, µM (series often up to 76.6 µM), usual class: activators. S. cerevisiae FUS-expressing, growth rescue, OD600, 24 h; also: nearly all actives have a fitted effect of over 55% in size
#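 Absorbance at 600 nm, taken 24hr after compound addition, measured rescue of FUS-yeast growth at 30C. Induction used 2% galactose with seeding at OD 0.005. Controls: CP55940 from 92uM final, DMSO only.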
# Abeta rescue = restores growth of yeast expressing A-beta42 peptide; yeast expressing A-beta42, growth rescue, OD600, 48 h; response scale: 0% DMSO, 100% iron-clioquinol control; Potency, µM (highest dose often 46.1 µM), most hits filed as activators; 410,000 tested, 0.063% active; AID 1347071; also: nearly all actives have a fitted effect of over 55% in size
#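 Growth rescue measured by 600 nm absorbance after 48 h yeast culture at 30 C with compound. Values normalized between DMSO and an equimolar ferric chloride plus clioquinol control.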
# Hits are given with their value; i = inactive; ? = inconclusive; nt = not tested or not shown; [ ] = remark or other dose. Unless noted, calls follow the shape of the dose curve; as a rule, active = well fitted curve in the direction sought with a large enough effect; inconclusive = small, poorly fitted or top-dose-only effect, or another doubt; inactive = no such curve, though single readings can be large; an effect the other way counts as inactive or inconclusive.
SMILES,TDP-43 yeast inh,aSyn rescue,LDHA inh,PTHR1 ag,FUS yeast rescue,Abeta rescue
Cc1ccc2nc(NC(=O)C3=NN(c4ccccc4)C(=O)CC3)sc2c1,16µM,i,i,i,?,i
O=C(O)c1ccc(-c2ccc(Cl)cc2)s1,nt,nt,i,nt,nt,nt
CCOC(=O)c1cccc(NS(=O)(=O)c2ccc(-c3coc(C)n3)cc2)c1,35.5µM,i,i,i,i,i
Cc1ccc(C(C)NC(=O)Cc2c(C)[nH]c3ccccc23)o1 (stereo not given),nt,nt,i,nt,nt,nt
Cc1cccc(C)c1NC(=O)CN(C)C(=O)Cc1csc(-c2cccc(Br)c2)n1,nt,nt,i,nt,nt,nt
CCOC(=O)Cn1nc(/C=C/c2ccc(C(C)C)cc2)ccc1=O,20µM,i,i,i,?,i
Cc1ccc(O)c(Sc2cc(C)ccc2O)c1,22µM,?,i,i,i,?
COc1ccc(NC(=O)c2ccc(-c3ccccc3C(F)(F)F)o2)cc1,13µM,i,i,i,i,i
COc1ccc(C=C2C(=O)OC(C)(C)OC2=O)cc1OC,i,i,i,i,i,i
CCOC(=O)CSc1nnc(CNc2ccc(Cl)cc2)n1-c1ccccc1,?,i,i,i,i,i
Cc1cccc(NC(=O)c2ccc(N3CCOCC3)c([N+](=O)[O-])c2)n1,?,i,i,i,i,i
CC(C)CN1CCN(CCN(C)Cc2ccccc2)CC1,nt,nt,i,nt,nt,nt
CC(=O)N1CC2(CC(c3ccccc3C(F)(F)F)=NO2)CN1c1ccc(Cl)cc1 (stereo not given),i,13µM,i,i,?,i
COc1ccc(Nc2oc(COc3ccc(C)cc3)nc2C#N)cc1,22µM,nt,i,i,i,i
Cc1ccc(S(=O)(=O)NCCC(=O)Nc2ccc(C)cc2C(=O)c2ccccc2)cc1,22µM,i,i,i,i,i
COc1ccccc1OC(=O)c1ccccc1C,nt,nt,i,nt,nt,nt
CCOc1ccc2c(c1)-c1c(ssc1=S)C(C)(C)N2C(=O)CSC1=NCCS1,i,i,i,i,i,i
Cc1nc(N)sc1-c1csc(Nc2ccc(Cl)cn2)n1,i,i,i,i,?,i
Cc1cccc(CN2C(=O)c3ccccc3Sc3ccc(C(=O)NCc4ccco4)cc32)c1,i,nt,i,i,i,i
COc1ccc(-n2cc(-c3ccccc3)[nH]c2=S)c(OC)c1,i,i,i,i,i,i
O=C(N/N=C/c1ccc([N+](=O)[O-])o1)c1cc2ccccc2o1,i,i,-69.9,i,i,nt
Clc1cccc(CNc2ccn3nc(-c4cccs4)cc3n2)c1,17.8µM,?,i,i,i,?
Fc1ccc(CNc2ccn3nc(-c4ccccc4)cc3n2)cc1,18µM,i,i,i,?,?
CN(C)S(=O)(=O)c1ccc(Nc2ccc(-c3ccc4c(c3)OCCO4)nn2)cc1,i,i,i,i,i,i
O=S(=O)(c1ccc(Sc2nnnn2C2CC2)nc1)N1CCCCC1,nt,nt,i,nt,nt,nt
SMILES,TDP-43 yeast inh,aSyn rescue,LDHA inh,PTHR1 ag,FUS yeast rescue,Abeta rescue
COc1cccc(C(=O)NCC(O)c2ccc(C)cc2)c1 (stereo not given),nt,nt,i,nt,nt,nt
Nc1cccc(OCc2ccccc2)c1,nt,nt,i,nt,nt,nt
O=c1cc(CSc2ccc(Cl)cc2)nc(-c2ccccn2)[nH]1,?,10µM,i,i,i,?
Cc1cc(C)n(-c2nc(-c3ccccc3)cs2)n1,i,i,i,i,i,i
Cn1nc(C(=O)Nc2ccccc2N2CCOCC2)ccc1=O,i,i,i,i,nt,i
CCCc1ccc(C(NC(=O)CCNC(=O)C(C)(C)C)C(C)C)cc1 (stereo not given),nt,nt,i,nt,nt,nt
CCCCNc1c(-c2ccc(OC)c(Sc3ccc(OC)cc3)c2)nc2ccccn12,i,i,i,i,?,i
Cc1ccc(-c2cc(C(F)F)n3nc(C)c(Br)c3n2)cc1,nt,nt,-34.0,nt,nt,nt
